Assay outcomes from PubChem.
HepG2 tox: qHTS for Inhibitors of TGF-b: Cytotox Counterscreen; HepG2 CAGA-GFP viability, ATP luminescence, 18 h; Potency, µM (titrated, usually from 46.1 µM), for the others: at the highest dose activity change, negative = cytotoxicity, hits mostly cytotoxic; 410,000 compounds, 0.76% hits; note: potency is the fitted concentration of half-maximal effect
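CellTiter-Glo luminescence gave cytotoxicity after 18 hours at 37 degrees C. The cells were HepG2 CAGA-GFP in 1% FBS DMEM, stimulated with 500 pg/mL TGF-beta after compound addition. %Activity was normalised to no-cell wells (complete cell-killing) and DMSO (no toxicity), and curves were fitted and classified.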
IL1B secr inh: qHTS for Inhibitors of Inflammasome Signaling: IL-1-beta AlphaLISA Primary Screen | THP-1 LPS/ATP IL-1B secretion, AlphaLISA, 16 h; active compounds read low | activity change, % at 57.5 µM | 360,000 compounds, 4.7% hits; in the data active = activity change below about -50%; inconclusive = mostly about -30% to -49%; note: % is set by controls: 0 for no effect and ±100 for the full control effect
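THP-1 cells pretreated 1 hr with compounds (up to 57.5 uM final), then stimulated with LPS (250 ng/mL final) plus ATP (1.25 mM final); secreted IL-1B measured by AlphaLISA after 16 hr, decreased signal indicating inhibition.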
TDP1 cell CPT: qHTS for Inhibitors of human tyrosyl-DNA phosphodiesterase 1 (TDP1): qHTS in cells in presence of CPT | chicken DT40 Tdp1-/-;hTDP1 cells + 20 nM CPT, ATP luminescence, 48 h | Potency, µM (highest dose often 46.2 µM), for the others: at the highest dose activity change, negative = growth inhibition, usual class: inhibitors | AID 686979, 2013 | 420,000 compounds, 12% hits; note: potency is the fitted concentration of half-maximal effect; % is set by controls: 0 for no effect and ±100 for the full control effect; nearly all actives have a fitted effect of over 55% in size
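Chicken DT40 Tdp1-/- cells complemented with human TDP1, 400 cells/well, exposed to compounds plus 20 nM camptothecin for at least 48 h at 37 C; viability read as ATP content by CellTiter-Glo luminescence.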
DT40 TDP1 no CPT: qHTS for Inhibitors of human tyrosyl-DNA phosphodiesterase 1 (TDP1): qHTS in cells in absence of CPT | DT40 Tdp1-/- hTDP1 cells, no CPT, ATP luminescence, 48 h | Potency, µM (doses to about 46.2 µM), for the others: at the highest dose activity change, negative = growth inhibition, usual class: inhibitors | 420,000 compounds, 15% hits; note: potency is the fitted concentration of half-maximal effect; % is set by controls: 0 for no effect and ±100 for the full control effect; nearly all actives have a fitted effect of over 55% in size
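Chicken DT40 Tdp1-/- cells stably complemented with human TDP1 were seeded at 400 cells/well with DMSO in place of 20 nM camptothecin. After compound pinning, cells grew at least 48 hr at 37 °C; viability read by CellTiter-Glo luminescence.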
TGFb SMAD3 inh: qHTS for Inhibitors of TGF-b; HepG2 CAGA-GFP TGF-b/SMAD3 reporter, GFP fluorescence, 18 h; TGF-beta stimulated, 500 pg/mL final; Potency, µM (doses to about 46.1 µM), without a hit: top-dose activity, negative = inhibition, hits mostly inhibitors; 410,000 compounds, 1.2% hits; AID 588855, 2011; note: potency is the fitted concentration of half-maximal effect; % is set by controls: 0 for no effect and ±100 for the full control effect; nearly all actives have a fitted effect of over 65% in size
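GFP signal (ex488/em500-530) from TGF-beta-stimulated HEPG2 CAGA-GFP cells, 500 pg/mL final, 18 h at 37 degrees C in DMEM plus 1% FBS, normalized to unstimulated and DMSO-stimulated controls.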
ASM inhibitor: Inhibitors of Secretory Acid Sphingomyelinase (S-ASM): qHTS | placental ASM, HMU-PC fluorogenic substrate, 60 min | Potency, µM (top dose mostly 57.5 µM), for the others: top-dose activity change, negative = inhibition, most hits filed as inhibitors | 340,000 compounds, 0.006% hits | Sphingomyelin phosphodiesterase (Homo sapiens), P17405 | AID 504937, 2011; note: potency is the fitted concentration of half-maximal effect
Target sequence (P17405 47-631 limits assumed): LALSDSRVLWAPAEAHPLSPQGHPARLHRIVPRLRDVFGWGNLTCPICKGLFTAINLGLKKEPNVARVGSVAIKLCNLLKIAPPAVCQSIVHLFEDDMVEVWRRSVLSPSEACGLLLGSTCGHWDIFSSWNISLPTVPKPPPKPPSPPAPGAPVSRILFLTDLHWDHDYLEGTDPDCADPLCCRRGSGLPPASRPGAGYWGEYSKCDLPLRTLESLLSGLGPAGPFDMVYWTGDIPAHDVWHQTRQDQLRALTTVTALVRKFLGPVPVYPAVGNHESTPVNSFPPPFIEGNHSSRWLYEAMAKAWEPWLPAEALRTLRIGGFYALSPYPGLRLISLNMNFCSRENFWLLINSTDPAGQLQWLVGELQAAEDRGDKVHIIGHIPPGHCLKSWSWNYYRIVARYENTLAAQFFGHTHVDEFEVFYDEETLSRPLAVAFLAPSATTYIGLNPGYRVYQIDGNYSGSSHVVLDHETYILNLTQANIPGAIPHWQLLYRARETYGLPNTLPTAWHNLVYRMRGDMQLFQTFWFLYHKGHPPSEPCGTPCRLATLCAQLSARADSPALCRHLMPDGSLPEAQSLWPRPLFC
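Human placenta-derived ASM enzyme was preincubated with compound for 10 minutes at room temperature, then given fluorogenic substrate HMU-PC0 (9 uM final) for 60 minutes at 37 °C; a pH 10 stop preceded fluorescence reading at Ex 386/Em 447 nm.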
Numbers without * were called inactive; ? = inconclusive; · = no result given; [ ] = remark or other dose. Only some compounds are listed: those with a hit (about 19% of all), similar ones and a draw of the others. Unless noted, calls come from the whole dose curve; as a rule, active = well fitted curve in the direction sought with a large enough effect; inconclusive = small, poorly fitted or top-dose-only effect, or another doubt; inactive = no such curve, though single readings can be large; an effect the other way counts as inactive or inconclusive.

SMILES	HepG2 tox	IL1B secr inh	TDP1 cell CPT	DT40 TDP1 no CPT	TGFb SMAD3 inh	ASM inhibitor
Cc1ccccc1S(=O)(=O)Nc1ncnc2ccccc12	-8.7%	26.7	1.1%	-19.9%	-7.1%	205.0%
O=C1CCCN1c1ccc(S(=O)(=O)N2CCCCC2)cc1	-37.8%	18.7	-11.1%	-19.1%	13.5%	-1.1%
CCOc1ccc(Oc2ccccc2NC(=O)C2=COCCO2)cc1	-23.4%	-2.3	16.4µM*	?	0.0%	-3.3%
Cc1sc2ncnc(N3CCC(C(=O)Nc4ccc(Cl)c(Cl)c4)CC3)c2c1C	-13.9%	-7.4	?	?	13.3%	-7.2%
CCOC(=O)c1ccc(NC(=O)Nc2ccc(OC)c(OC)c2)cc1	-7.4%	39.1	?	?	16.3%	-4.2%
COc1ccc(N2CCN(c3oc(/C=C/c4ccccc4OC)nc3C#N)CC2)cc1	-0.6%	·	?	?	·	·
Cc1sc2ncnc(N/N=C/c3ccccc3O)c2c1C	-28.6%	62.3	3.66µM*	3.26µM*	?	2.9%
COc1ccccc1Nc1sc(C(=O)c2ccc3c(c2)OCO3)c(N)c1S(=O)(=O)c1ccccc1	-4.8%	·	·	·	1.1%	·
O=C(Cn1cnc2c(OCc3ccccc3)ncnc21)NCc1ccccc1	-55.7%	61.3	?	16.4µM*	-0.6%	-0.4%
O=C(NC1CC1)c1ccc(NS(=O)(=O)c2ccc(F)cc2)cc1	0.9%	14.2	3.4%	-21.8%	?	-0.5%
CO/N=C(\C(=O)N[C@@H]1C(=O)N2C(C(=O)O)=C(CSc3cnns3)CS[C@H]12)c1csc(N)n1	·	·	2.3%	-10.7%	·	·
O=C1C(c2ccc(C(F)(F)F)cc2)=C(Nc2ccc(Cl)cc2)c2ccccc21	-56.8%	·	16.4µM*	11.6µM*	6.8%	·
O=C(CCc1nc(-c2ccccc2Cl)no1)NC1CCCCC1	16.1%	9.2	?	20.6µM*	7.1%	10.0%
CCc1nnc(NC(=O)CCC(=O)N2CCN(c3cc(Cl)ccc3C)CC2)s1	-8.9%	22.3	?	-2.4%	-8.7%	-2.9%
O=C(Nc1ccc(Br)c(Cl)c1)c1ccc(C(=O)Nc2ccc(Br)c(Cl)c2)cc1	-19.8%	·	-0.8%	-5.9%	-1.0%	·
COC(=O)c1ccc(NC(=O)c2c(NCc3cccc(F)c3)sc3c2CCCC3)cc1	-59.2%	·	20.6µM*	16.4µM*	?	·
CCN(CCCNC(=O)c1ccc(Sc2ccc(Cl)cc2)c(NC(C)=O)c1)c1ccccc1	-1.1%	·	?	23.1µM*	?	·
COc1cccc(C(CNc2ccc(S(=O)(=O)N3CCN(C)CC3)cc2[N+](=O)[O-])N(C)C)c1 (stereo not drawn)	-2.4%	-16.4	23.1µM*	?	0.0%	-8.3%
O=C(c1ccccc1)N(C(=O)c1ccccc1)N1CCCC1	10.2%	6.4	-18.5%	-20.0%	14.8%	-1.1%
CCC(C)(C)OC(=O)N[C@@H](Cc1c[nH]c2ccccc12)C(=O)N[C@@H](CCSC)C(=O)N[C@@H](CC(=O)O)C(=O)N[C@@H](Cc1ccccc1)C(N)=O	·	·	-5.7%	-22.7%	·	·
CCOc1ccccc1NC(=O)C(OC(=O)c1ccc(CC)cc1)c1ccccc1 (stereo not drawn)	9.3%	3.9	16.4µM*	?	-1.8%	-2.4%
O=C(CCn1c(=O)c2ccccc2n(Cc2ccc(F)cc2Cl)c1=O)NCc1ccc2c(c1)OCO2	2.1%	·	-1.4%	?	-10.7%	·
CC1(c2nnnn2Cc2ccccc2)CCC(=O)N1Cc1ccc(F)cc1 (stereo not drawn)	·	32.9	-11.8%	-13.9%	·	·
CC(=O)Oc1ccc2oc(-c3ccccc3)c(C(N)=O)c2c1	2.3%	0.0	?	?	1.3%	5.7%
O=C(NCCNC(=O)c1cc(OCC(F)(F)F)ccc1OCC(F)(F)F)Nc1ccc(OC(F)(F)F)cc1	-22.4%	65.2	?	23.1µM*	-3.7%	-3.7%
SMILES	HepG2 tox	IL1B secr inh	TDP1 cell CPT	DT40 TDP1 no CPT	TGFb SMAD3 inh	ASM inhibitor
Cn1c(=O)[nH]c(=O)c2c1nc(Br)n2CCOc1ccccc1	-27.8%	25.5	10.3µM*	16.4µM*	-10.8%	5.7%
O=C(NNC(=O)c1sc2ccccc2c1Cl)Nc1ccc(Cl)cc1	-22.0%	-2.2	-15.2%	-3.3%	?	-0.9%
COc1ccc(N2C(=O)CC(Sc3nc4ccccc4s3)C2=O)cc1 (stereo not drawn)	11.6%	9.2	2.91µM*	3.66µM*	12.0%	-2.5%
c1cc(-c2cc3nc(NC4CCCCC4)ccn3n2)ccc1OCCN1CCOCC1	-71.9%	-76.4*	3.26µM*	3.26µM*	11.2µM*	·
CC(Nc1cc(N2CCN(S(C)(=O)=O)CC2)ccc1[N+](=O)[O-])c1ccccc1 (stereo not drawn)	10.4%	-52.0*	?	16.4µM*	5.3%	-27.9%
COC(=O)[C@]12CCCCC=C1N(Cc1cccc3ccccc13)C(=O)[C@H](CC(=O)N1CCN(C(=O)C3CC3)CC1)C2	·	6.2	?	20.6µM*	·	·
COc1cc(OC)cc(C(=O)NCC(C)NC(=O)c2cc(OC)cc(OC)c2)c1 (stereo not drawn)	-22.8%	3.4	29.5%	-25.9%	-5.8%	5.1%
Cc1ccc(CN2CCOc3ccc(C(C)(O)COc4ccccc4)cc3C2)o1 (stereo not drawn)	·	·	0.3%[9.04 µM]	-13.6%	·	·
O=C(CN1C(=O)CCC1=O)Nc1ccc(Cc2ccc(NC(=O)CN3C(=O)CCC3=O)cc2)cc1	-45.6%	-68.8*	15.9%	8.0%	-5.8%	-0.7%
COc1ccc([C@H]2CN(Cc3ccccc3)C(=O)[C@@H]2CC(=O)Nc2ccccc2)cc1	-20.1%	-1.2	-1.0%	?	-1.6%	·
Cc1cc(C(=O)N2CCN(c3cccc(C)c3C)CC2)c2c(C)nn(-c3ccccc3)c2n1	-8.2%	·	?	7.31µM*	15.3%	·
Cc1cc(C)c2sc(NC(=O)c3ccc([N+](=O)[O-])o3)nc2c1	-24.5%	?	?	?	-15.6%	-9.1%
Cc1cccc(NCc2nc3ccccc3n2Cc2ccccc2)c1	-36.2%	-26.0	14.6µM*	?	-46.4%	?
COc1ccc(NC(=O)c2cc([N+](=O)[O-])ccc2N2CCCCC2)cc1OC	-27.2%	12.3	20.6µM*	?	1.8%	-8.5%
